Measured values taken from the supplement of paper PMC6555819.

These sequences were tested on PPARg:RXRa DBDmut IVT, anti-RXR (DBD mutation: RXRa K156A/R161A, NR concentration 270 nM, RXRa partner concentration 90 nM) (assay: PBM binding z-score (relative to random genomic background probes); higher = stronger binding; sequences stand for … in GC…GCGATTGACAGCGTAGAATGAAGG).
In short: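 On custom Agilent 4×180K arrays, double-stranded probes with 34-nt variable regions carried direct-repeat seeds, single-nucleotide variants, half-site ablations or random human genomic background. Ligand-free nuclear receptor dimers were applied for 1 h, and binding was read with antibodies against each partner (one per run). Binding z-scores come from regression-normalized fluorescence, with the random background probes as reference.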

| Sequence | PBM binding z-score |
| --- | --- |
| CATACAGGGTCAGCAAGGCCAGAGTAGGGACGGC | 1.19 |
| CCTACTGGGCCAAAAAAGTCATTGATGCCGATAA | 3.32 |
| CCAGACAGGTGGAAGGTAACTCAGTCTGGTACGC | -0.367 |
| GCTAGTTGGTCAGTAAAGGGTCACACACCGGTCG | 0.794 |
| TCTTGTAGCTCAAGCAGGTTAAGAAAGCCTGAGT | 0.652 |
| ACTAGCAGGCCAAGGGTCACTAAAGATTAGTCCG | 1.3 |
| CCGACTGGGGCCAGGTTACCATAACGCACAGCCA | -0.238 |
| ATATGTAGGTTATCGGGTCATTCAATTTGCGCAT | 7.45 |
| CCTTTCGGGTCACTCCAGGTTATAGCATCGGAGT | 2.65 |
| ACAGACAGGTGAGTGAAGGTAACTCCGCTGGACG | 0.529 |
| TGTCAAAGTTCAACGGTAACGTAAGTATCCACAC | 0.0114 |
| ATCTGTAGGTTAAGGGTCATTCAGGTTGGTTCGC | 3.99 |
| GGAAGGAGGGCAAAGTTGATAGCATCTGTCGACG | 4.12 |
| CGTCGAAGTTCAAGGTAACGTAACAGAAAGCAGC | -0.377 |
| AGTCAAAGTTCATCCAGGTAACGTAAGATATGCT | 0.286 |
| TAGCCTAGGTCATGGGCGAGTATACCACGCGAAC | 1.54 |
| CCAGACAGGTGAGAAGGTAACTAAGCCTCGATTA | 0.948 |
| CATACAGGGTCAGCTACGCCAGAGTAGGGACGGC | 1.11 |
| CATACAGGGTCAGCGAGGCCAGAGTAGGGACGGC | 0.932 |
| AATACAGGGTCATCGCAGGCCAGAGTACGCACAG | 2.75 |

| Sequence | PBM binding z-score |
| --- | --- |
| TCATATAGGAAATACAGGTGAAAGTCGGCATCTA | 3.01 |
| TTACCAAGGTGGGCTGAGGTCGTTGATCCAACTC | -0.241 |
| CAAACTAGGTCACCGGAAGGTCAAACTCCGCATG | 8.32 |
| TAGCCTAGGTCAGATCGGACCAGTATACGCTATA | 0.812 |
| TCATATAGGTAAAAGGTGAAAGTCGGTGTGGTAA | 5.72 |
| ACTATTCGTTGAGACGAGGGCAACCGATAGGTTG | 0.199 |
| TCGAGTAGGTTACCAATGGGCCATTCAGCTTTCT | 3.13 |
| TCGAGTAGGTTAGACGGGGCATTCAGCCAACATA | 2.22 |
| AGAATGAGGTTACTAAGATCAGGGAATTGCGGTC | 4.08 |
| CCGACTGAGGCAGAAAGGTTACCATACCATCCGG | -0.0384 |
| GCAGACAGGTGAAACGCACGTAACTCAGGGTGGC | 0.74 |
| CCGACTGGGGCAGAAAGGTTACCATACCATCCGG | 1.62 |
| GCTCGGAGGAAAAGGTCAGAGCTTTGTCCGTAGA | -0.0327 |
| AGAATGAGGTAAAGATCAGGGAAACAGAATACAT | 1.72 |
| CAGCCCAGGTCAGGGCCAGTATAGGAGGAACGTT | 0.375 |
| CGAACTAGGTCAGAACAGGACAGTGGAGGATGAT | 7.32 |
| CCTACTGGGCCATCAGGTCATTGATATCAACGTT | 4.98 |
| GTTTACGGGTCAAAGGTTATAGCATGAATAGAAT | 4.49 |
| TCAGACAGGTGAAGGTAACTCCGGTACGCAGTCG | 2.59 |
| TAGCCTAGGTCATGGGCCAGTATGCCACGCGAAC | 1.9 |
